# Results published in PubChem BioAssay.
# Values joined by “and” are separate entries in the source; they are usually repeats but may differ in a detail not shown here. Identical values can stand only once. For part of these data: Entries with a potency or affinity are not part of this list. Active and inactive are the calls of the source. Unless noted, no rule for the calls is given here.
# Assays:
# [1] = polyglutamine-triggered caspase-3 activation inhibitors, cell-based (AID 1583); conditions: polyglutamine-induced caspase-3 activation, cell assay; stronger effect = higher value;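 tested at 10 µM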
# [2] = suppressors of polyQ aggregation in yeast, 75Q-TubU reporter (AID 1593); conditions: Yeast 75Q polyglutamine aggregation reporter
# [3] = rescue of polyQ-huntingtin neuronal dysfunction in worms, whole organism, C. elegans mechanosensory neurons, N-terminal huntingtin (AID 1599); conditions: touch response, stronger effect = higher value
# [4] = inhibitors of mitochondrial cytochrome c release, biochemical, purified mitochondria (AID 1603); conditions: stronger effect = lower value;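 also: mouse liver mitochondria challenged with calcium chloride; signal normalized to the plate average as 100%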
# [5] = inhibitors of polyQ protein aggregation (AID 1604); conditions: polyglutamine-induced protein aggregation inhibition assay; stronger effect = higher value; tested at 2.5 µM
# [6] = enhancers of glutamate uptake in motor neurons, MN-1 cell line (AID 1612); conditions: MN-1 motor neuron cells, stronger effect = higher value;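 also: tested at 1 µM final; 0% = mean of DMSO vehicle wells on each plate; positive means more glutamate uptake than control and negative means less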
# [7] = reducers of polyQ inclusions in PC12 cells, cell-based, NGF-treated PC12, GFPQ80 (AID 1614); conditions: PC12 NGF-treated GFP-polyQ80 inclusion reduction;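 also: lower means fewer inclusions and 0 means no inclusions at all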
# [8] = suppressors of polyglutamine aggregation in yeast, 75Q-TubH (AID 1616); conditions: S. cerevisiae 75Q-TubH polyglutamine aggregation suppression; stronger effect = higher value
# [9] = circadian clock period modulators, cell-based, LOPAC library, luminescence reporter (AID 2774); conditions: circadian reporter cells, at 7 µM, actives lie on both sides;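 also: values are relative to mean of DMSO wells on each plate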
# [10] = hESC survival regulators, cell-based (AID 493140); conditions: human embryonic stem cell survival screen; stronger effect = higher value;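 also: cells exposed to compounds for four days before counting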
# [11] = test system: Hepatitis C virus NS3 helicase; test: HCV NS3 helicase inhibitors, primary screen, biochemical, fluorescence polarization, LOPAC1280 library (AID 687035; in the data active = inhibition above about 37%); conditions: Purified HCV NS3 helicase, Cy5-dT15 ssDNA binding fluorescence polarization; stronger effect = higher value; concentration not given here
# [12] = Cy5 fluorescence quenching or enhancement artefacts, artefact control for HCV NS3 helicase inhibitor project, biochemical, LOPAC1280 (AID 687037); conditions: Cy5-DNA-NS3h complex fluorescence interference counterscreen
# [13] = Cy5 fluorescence interference with SSB-bound oligo, artefact control for HCV NS3 helicase inhibitor project, biochemical, NIH Clinical Collection, E. coli SSB (AID 743268)
# [14] = test system: Hepatitis C virus NS3 helicase; test: HCV NS3 helicase inhibitors, primary screen, biochemical, fluorescence polarization, NIH Clinical Collection (AID 743270); conditions: NS3 helicase binding to Cy5-dT15 DNA, stronger effect = higher value, concentration not given here
# [15] = molecular target: Single-stranded DNA-binding protein (Escherichia coli (strain K12)) (UniProt P0AGE0); test: E. coli SSB displacement from DNA, counter-screen for HCV NS3 helicase inhibitor project, biochemical, fluorescence polarization, NIH Clinical Collection (AID 743271; in the data active = inhibition above about 28%); conditions: stronger effect = higher value, concentration not given here
# [16] = fluorescence interference in NS3h assay format, artefact control for HCV NS3 helicase inhibitor project, biochemical, NIH Clinical Collection (AID 743272); conditions: fluorescence interference counterscreen, stronger effect = lower value;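 also: HCV NS3 helicase with a Cy5 labelled single stranded DNA probe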
# [17] = test system: Neuropilin-2 / VEGF-C interaction (human); test: inhibitors of NRP2–VEGF-C binding, biochemical, microplate binding format, z-score (AID 743281); conditions: microplate NRP2/VEGF-C binding assay; stronger effect = lower value
# [18] = stimulators of nuclear beta-catenin in C2C12, primary screen, imaging, WNT3A-conditioned medium, mouse C2C12, NPC library (AID 1117326; in the data active = nuclear beta-catenin stimulation mostly above about 4.2%, no sharp cut-off; inactive = mostly below about 10%); conditions: stronger effect = higher value
# [19] = stimulators of insulin release from INS-1E, primary screen, cell-based, 5 mM glucose, NPC library (AID 1117329;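 active = compound raises insulin release from rat beta cells at 5 mM glucose, no numeric limit stated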); conditions: rat INS-1E insulin secretion, at 10 µM, stronger effect = higher value
# [20] = growth inhibition of GSK3B-pretreated HCT116 cells – cell-based, CellTiter-Glo, 0.2 to 20 µM (AID 1117336;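 active = compounds lowering colon cancer cell viability after pretreatment blocking the GSK3B kinase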); conditions: HCT116 viability after GSK3B inhibitor, at 20 µM, stronger effect = higher value
# [21] = inhibition of endothelial tube formation, primary screen, imaging, VEGF stimulated, CD31 staining, tube area, NPC library (AID 1117340;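 active = compound that reduces growth-factor-driven endothelial tube area in a mixed cell culture, no cutoff stated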); conditions: VEGF-stimulated ADSC/ECFC co-culture, at 10 µM, stronger effect = higher value
# [22] = glucagon-like peptide 1 release enhancers, primary assay, NCI-H716 cell line, NPC library (AID 1117341;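 active = compound raises GLP1 secretion from the human gut endocrine cells, with no numeric limit stated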); conditions: NCI-H716 cells, at 10 µM, stronger effect = higher value
# [23] = HCT116 colon cancer cell growth inhibition, primary screen, CellTiter-Glo luminescence, NPC library (AID 1117342;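 active = compounds that lower survival of HCT116 colon cancer cells in the luminescence readout, no numeric limit stated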); conditions: at 20 µM (top of the series)
# [24] = CellTiter-Glo luminescent readout of SW480 viability loss, NPC library primary (AID 1117343;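 active = compounds that lower viability of the colon cancer cells in the luminescence readout, with no numeric limit stated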); conditions: CellTiter-Glo luminescence; at 20 µM (top of the series)
# [25] = decreased DLD-1 cellular survival, CellTiter-Glo luminescent readout, NPC compound collection, primary HTS (AID 1117346;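 active = compounds that lower survival of DLD-1 colon cancer cells in the luminescence readout, no cutoff given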); conditions: DLD-1 viability, CellTiter-Glo luminescence; at 20 µM (top of the series)
# [26] = molecular target: 6-phosphogluconate dehydrogenase, decarboxylating (Homo sapiens) (UniProt P52209); test: 6PGD enzyme inhibitors, primary screen, biochemical, human, recombinant enzyme, NADPH absorbance (AID 1159550;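 active = at least 20% inhibition of 6-phosphogluconate dehydrogenase activity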); conditions: recombinant 6PGD, NADPH absorbance 341 nm; at 10 µM; stronger effect = higher value
# [27] = modulation of C. elegans fzo-1 (AID 1259413);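 also: fzo-1 mutant C. elegans worms in liquid wells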; conditions: C. elegans fzo-1 modulator screen, mean read-out; stronger effect = higher value
# [28] = differential killing of epithelial or mesenchymal cells, primary screen, imaging, PC-3E GFP, TEM4-18 mCherry, co-culture (AID 1345086;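 active = compounds killing one labelled cell type while sparing the other, by normalised counts and ratio limits, not self-fluorescent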;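 as to all read-outs here: cells exposed to compound for 72 h before imaging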;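 as to red/green cell ratio (normalised): normalised mesenchymal count divided by normalised epithelial count so high means epithelial killing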); conditions: imaging cell counts, at 1 µM; for red/green cell ratio (normalised): actives lie on both sides, counts scaled to control wells, 1 = unselective
# [29] = phospholipid biosynthesis inhibitors in animal cells, primary screen, cell-based, LOPAC library, screen 4 (AID 1347384); conditions: phospholipid biosynthesis inhibition screen, at 10 µM
# [30] = survival rescue of mitochondrial mutant cells in low glucose, primary screen, MELAS cybrids, Rieske KO mouse fibroblasts, CellTiter-Glo (AID 1508586;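 active = mean z-score across replicates of 1.96 or higher in either the MELAS or the Rieske mutant cell line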;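 also: z relative to plate mean and SD of compound and empty wells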)
# [31] = molecular target: NAD(+) hydrolase SARM1 (Homo sapiens) (UniProt Q6SZW1); test: SARM1 TIR NADase inhibitors, cell lysate, NAD-Glo luminescence (AID 1508614;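 active = compound whose remaining NAD level is above about 45 nM, limit read from the data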;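 also: higher remaining NAD means stronger inhibition of SARM1 NADase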); conditions: SAM-TIR HEK293T lysate NADase, at 1 µM, stronger effect = higher value
# [32] = molecular target: Mitogen-activated protein kinase 7 (Homo sapiens) (UniProt Q13164); test: ERK5 transactivation activators in reporter cells, primary screen, cell-based, HTS (AID 1508626;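 active = luciferase signal above three times the same-plate solvent-only control wells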;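 also: luciferase driven by Gal4-ERK5 fusion binding five Gal4 sites before minimal TATA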); conditions: HeLa Gal4-ERK5 transactivation, 18 h, at 5 µM, stronger effect = higher value
# [33] = viability rescue of complex I mutant cybrids, primary screen, cell-based, galactose medium, ATP luminescence (AID 1645843;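 active = z-score of at least 1.8 in each of two replicates, scored against plate mean and spread of sample wells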;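 also: positive z means more ATP and so rescue of galactose-driven cybrid death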); conditions: complex I mutant cybrid cells, 72 h, stronger effect = higher value
# F380Y = test: modulators of BK channel variants, profiling panel, selectivity assay, cell-based, U2OS BacMam, thallium flux, beta subunits (AID 1259406;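 active = thallium flux through the channel raised or lowered by more than 3 SD from vehicle-only wells, actives on both sides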;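 also: initial slope of Thallos dye fluorescence rise after thallium is added; log ratio against the mean of 0.3% DMSO vehicle wells on the same plate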); conditions: at 30 µM
# F380Y/beta2Delta = test: as above; conditions: at 30 µM
# [34] = molecular target: Calcium-activated potassium channel subunit alpha-1 (Homo sapiens) + Leucine-rich repeat-containing protein 26 (Homo sapiens) (UniProt Q12791+Q2I0M4); test: as above; conditions: F380Y/Slo1WT/gamma1, at 30 µM
# R275C = test: as above; conditions: at 30 µM
# R275C/beta1 = test: as above; conditions: at 30 µM
# R275C/beta2Delta = test: as above; conditions: at 30 µM
# [35] = liver-stage malaria parasite growth inhibition, primary screen, cell-based, HepG2, luciferase luminescence, HepG2 viability (AID 624349; in the data active = parasite load remaining mostly below about 12%, no sharp cut-off; inactive = mostly above about 10%;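 also: 100% = mean of DMSO negative control wells on the same plate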); conditions: P. berghei liver stage in HepG2, luciferase luminescence, concentration not given here; parasite load remaining: stronger effect = lower value; viability: measured here: HepG2 viability without parasites
# [36] = sensitizers of A549 cells to miR-34 induction, primary screen, imaging, A549 dox-inducible miR-34, nuclei and caspase counts (AID 1347080;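 active = compounds whose cell count with miR-34 switched on is under 0.7 times the count with it off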); conditions: A549 miR-34 inducible, Hoechst nuclei count, 48 h
# [37] = measured here: epithelial PC-3E GFP cell survival
# [38] = measured here: mesenchymal TEM4-18 mCherry cell survival
# [39] = MELAS cybrid survival, CellTiter-Glo 48 h, stronger effect = higher value
# [40] = Rieske KO mouse fibroblast survival, CellTiter-Glo 72 h
# Calcium-activated potassium channel subunit alpha-1 (Homo sapiens) + Leucine-rich repeat-containing protein 26 (Homo sapiens), sequence (Q2I0M4 whole entry, looked up, one chain of several): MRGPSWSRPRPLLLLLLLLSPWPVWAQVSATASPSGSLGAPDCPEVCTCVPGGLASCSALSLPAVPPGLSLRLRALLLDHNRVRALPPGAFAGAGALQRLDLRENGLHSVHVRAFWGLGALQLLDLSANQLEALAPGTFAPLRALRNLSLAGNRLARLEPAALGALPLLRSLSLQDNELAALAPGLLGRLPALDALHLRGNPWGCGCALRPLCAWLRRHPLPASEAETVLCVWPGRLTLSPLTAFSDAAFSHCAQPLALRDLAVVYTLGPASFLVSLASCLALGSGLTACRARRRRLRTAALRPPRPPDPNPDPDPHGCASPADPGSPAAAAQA
# NAD(+) hydrolase SARM1 (Homo sapiens), sequence (Q6SZW1 whole entry, looked up, the tested form may be a part): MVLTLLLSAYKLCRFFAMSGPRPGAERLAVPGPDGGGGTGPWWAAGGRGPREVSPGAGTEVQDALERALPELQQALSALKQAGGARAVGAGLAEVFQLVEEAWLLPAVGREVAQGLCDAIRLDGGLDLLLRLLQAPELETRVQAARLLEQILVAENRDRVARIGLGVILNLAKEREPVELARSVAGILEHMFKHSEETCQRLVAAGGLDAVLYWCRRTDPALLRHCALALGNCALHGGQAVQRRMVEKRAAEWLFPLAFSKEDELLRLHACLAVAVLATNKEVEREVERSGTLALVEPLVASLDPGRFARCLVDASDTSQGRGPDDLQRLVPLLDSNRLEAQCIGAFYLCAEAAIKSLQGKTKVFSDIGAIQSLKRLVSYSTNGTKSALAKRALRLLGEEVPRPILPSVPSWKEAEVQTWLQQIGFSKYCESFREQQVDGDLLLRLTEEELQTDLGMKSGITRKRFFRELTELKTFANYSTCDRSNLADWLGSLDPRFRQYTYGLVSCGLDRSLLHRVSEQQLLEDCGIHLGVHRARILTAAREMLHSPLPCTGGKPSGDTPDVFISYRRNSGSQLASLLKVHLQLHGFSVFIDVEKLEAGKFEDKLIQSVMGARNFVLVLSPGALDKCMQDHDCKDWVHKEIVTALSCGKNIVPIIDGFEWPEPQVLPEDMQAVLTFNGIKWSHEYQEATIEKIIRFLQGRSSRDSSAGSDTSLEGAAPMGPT
# 6-phosphogluconate dehydrogenase, decarboxylating (Homo sapiens), sequence (P52209 whole entry, looked up): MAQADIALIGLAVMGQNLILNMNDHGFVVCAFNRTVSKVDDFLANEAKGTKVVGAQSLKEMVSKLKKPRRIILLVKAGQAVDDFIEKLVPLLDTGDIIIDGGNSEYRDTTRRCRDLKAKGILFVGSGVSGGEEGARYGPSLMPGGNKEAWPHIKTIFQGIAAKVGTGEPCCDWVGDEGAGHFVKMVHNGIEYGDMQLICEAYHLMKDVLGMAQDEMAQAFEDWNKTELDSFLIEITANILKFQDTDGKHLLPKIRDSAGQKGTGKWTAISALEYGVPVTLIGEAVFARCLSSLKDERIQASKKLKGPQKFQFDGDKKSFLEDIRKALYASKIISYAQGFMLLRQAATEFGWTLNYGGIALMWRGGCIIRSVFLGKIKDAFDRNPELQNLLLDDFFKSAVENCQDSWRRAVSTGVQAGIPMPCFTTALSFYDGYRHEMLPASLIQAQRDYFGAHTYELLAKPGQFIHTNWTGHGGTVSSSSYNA
# Mitogen-activated protein kinase 7 (Homo sapiens), sequence (Q13164 whole entry, looked up, the tested form may be a part): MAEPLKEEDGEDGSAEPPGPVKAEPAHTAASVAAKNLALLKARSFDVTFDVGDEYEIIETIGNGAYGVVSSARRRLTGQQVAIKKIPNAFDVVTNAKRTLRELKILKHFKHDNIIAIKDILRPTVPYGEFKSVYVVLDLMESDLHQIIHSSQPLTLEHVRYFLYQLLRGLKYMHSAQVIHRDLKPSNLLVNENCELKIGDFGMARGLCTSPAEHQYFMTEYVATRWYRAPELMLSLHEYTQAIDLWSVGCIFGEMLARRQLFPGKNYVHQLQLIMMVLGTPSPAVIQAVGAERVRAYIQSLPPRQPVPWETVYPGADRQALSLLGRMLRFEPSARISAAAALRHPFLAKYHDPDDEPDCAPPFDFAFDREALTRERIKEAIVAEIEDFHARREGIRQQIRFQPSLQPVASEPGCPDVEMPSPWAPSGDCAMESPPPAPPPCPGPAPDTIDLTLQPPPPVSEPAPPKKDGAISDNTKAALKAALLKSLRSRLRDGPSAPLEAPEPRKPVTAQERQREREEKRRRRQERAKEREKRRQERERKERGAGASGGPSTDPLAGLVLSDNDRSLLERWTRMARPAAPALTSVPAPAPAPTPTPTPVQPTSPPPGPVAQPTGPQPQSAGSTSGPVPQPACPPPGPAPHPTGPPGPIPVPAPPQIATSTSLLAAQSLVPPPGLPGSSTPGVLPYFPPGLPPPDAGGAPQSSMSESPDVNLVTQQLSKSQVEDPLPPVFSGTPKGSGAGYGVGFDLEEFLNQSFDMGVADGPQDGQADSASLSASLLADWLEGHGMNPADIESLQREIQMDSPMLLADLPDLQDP
compound,measurement,setting,value
CCN(CC)CC(=O)Nc1c(C)cccc1C,inhibition,[1],-3.43%
same,score,[2],1.56
same,rescue above control,[3],-0.5
same,cytochrome c release ratio,[4],1.13
same,inhibition of aggregation,[5],87%
same,glutamate uptake change,[6],0.81%
same,inclusion score,[7],2
same,aggregation suppression score,[8],1.18
same,period change,[9],-0.265 h (inactive)
same,survival,[10],23.2 (inactive)
same,inhibition,[11],-3% (inactive)
same,fluorescence ratio (interference),[12],1 (inactive)
same,fluorescence ratio,[13],1.01 (inactive)
same,inhibition,[14],-1.98% (inactive)
same,inhibition,[15],-0.87% (inactive)
same,fluorescence ratio,[16],0.96 (inactive)
same,z-score,[17],1.47 (inactive)
same,nuclear beta-catenin stimulation,[18]; at 10 µM,-0.4% (inactive)
same,nuclear beta-catenin stimulation,"[18]; stimulation, at 2 µM",0.8%
same,insulin secretion stimulation,[19],-1.4% (inactive)
same,viability decrease,[20],-9.9% (inactive)
same,tube area decrease,[21],9.2% (inactive)
same,GLP1 secretion stimulation,[22],0.9% (inactive)
same,inhibition of viability,[23],-5.2% (inactive)
same,viability decrease (inhibition),[24],-0.2% (inactive)
same,viability decrease (inhibition),[25],0.45% (inactive)
same,inhibition,[26],-1.54% (inactive)
same,mean signal,[27],257 (inactive)
same,red/green cell ratio (normalised),[28],1.11 (inactive)
same,normalised cell number,[28]; [37],1.01
same,normalised cell number,[28]; [38],1.12
same,outcome,[29],inactive
same,z-score,[30]; [39],-0.329 (inactive) and 0.222 (inactive) and 0.215 (inactive)
same,z-score,[30]; [40],-0.148 and 0.143 and 0.303
same,remaining NAD,[31],10 nM (inactive)
same,luciferase signal,[32],48 AU (inactive)
same,z-score,[33],0.01 (inactive) and 0.715 (inactive) and 0.48 (inactive)
same,log fold change Tl+ flux,F380Y,0.00448 (inactive)
same,log fold change Tl+ flux,F380Y/beta2Delta,-0.0588 (inactive)
same,log fold change Tl+ flux,[34],0.0193 (inactive)
same,log fold change Tl+ flux,R275C,-0.00245 (inactive)
same,log fold change Tl+ flux,R275C/beta1,-0.022 (inactive)
same,log fold change Tl+ flux,R275C/beta2Delta,0.00392 (inactive)
CN(C)CCN(Cc1ccccc1)c1ccccn1,inhibition,[1],16.8%
same,score,[2],1.31
same,rescue above control,[3],2.67
same,cytochrome c release ratio,[4],1.13
same,inhibition of aggregation,[5],79.6%
same,glutamate uptake change,[6],-25.1%
same,inclusion score,[7],2
same,aggregation suppression score,[8],1.09
same,parasite load remaining,[35],50.9% (inactive) and 109% (inactive)
same,viability,[35],82.5% and 67.3%
same,fluorescence ratio,[13],1.01 (inactive)
same,inhibition,[14],0.4% (inactive)
same,inhibition,[15],-0.87% (inactive)
same,fluorescence ratio,[16],0.93 (inactive)
same,z-score,[17],-0.192 (inactive)
same,nuclear beta-catenin stimulation,[18]; at 10 µM,1.1% (inactive)
same,nuclear beta-catenin stimulation,"[18]; stimulation, at 2 µM",0.8%
same,insulin secretion stimulation,[19],13% (inactive)
same,viability decrease,[20],-23.2% (inactive)
same,tube area decrease,[21],5.3% (inactive)
same,GLP1 secretion stimulation,[22],4.8% (inactive)
same,inhibition of viability,[23],13.3% (inactive)
same,viability decrease (inhibition),[24],-2.1% (inactive)
same,viability decrease (inhibition),[25],-41.1% (inactive)
same,inhibition,[26],4.76% (inactive)
same,mean signal,[27],272 (inactive)
same,red/green cell ratio (normalised),[28],0.96 (inactive)
same,normalised cell number,[28]; [37],1.02
same,normalised cell number,[28]; [38],0.99
same,fold change,"[36]; stronger effect = lower value, cell number ratio, induced over uninduced",1.02 (inactive) and 1.23 (inactive) and 0.865 (inactive)
same,fold change,[36]; measured here: relative caspase fold change +Dox/-Dox,1.94 and 0.367 and 2.89
same,cell count,"[36]; measured here: total cells with miR-34 induction, stronger effect = lower value",10300 and 8350 and 10800
same,cell count,[36]; measured here: total cells without miR-34 induction,10100 and 6800 and 12500
same,z-score,[30]; [39],-0.152 (inactive) and -0.218 (inactive)
same,z-score,[30]; [40],-0.132 and 0.37
same,remaining NAD,[31],10 nM (inactive)
same,luciferase signal,[32],32 AU (inactive)
same,z-score,[33],0.73 (inactive)
same,log fold change Tl+ flux,F380Y,-0.114 (active)
same,log fold change Tl+ flux,F380Y/beta2Delta,-0.027 (inactive)
same,log fold change Tl+ flux,[34],0.0226 (inactive)
same,log fold change Tl+ flux,R275C,0.027 (inactive)
same,log fold change Tl+ flux,R275C/beta1,0.0111 (inactive)
same,log fold change Tl+ flux,R275C/beta2Delta,-0.0395 (inactive)
